Structures are written as SMILES. This is part of a sample that, as a whole, favours compounds with a hit. Of some 79,000 tested, about 15% had one in any assay. Unmarked numbers belong to inactive results. Active and inactive are the calls of the source. Cut-off read from the data, not from the text of the source: active = growth inhibition above about 70%; inactive = the rest.

The results in this text go back to PubChem BioAssay (NCI).

The nature of test [1]: NCI Yeast Anticancer Drug Screen. Data for the rad50 strain (AID 155).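 Note: 0% = growth of vehicle-only cultures of the same strain.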 The following applies: S. cerevisiae rad50 strain growth inhibition; at 50.0 µM; stronger effect = higher value. The method, boiled down: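 Vehicle-treated cultures provide the reference for the growth inhibition reported for compound-exposed, repair-deficient yeast.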
Test [2] is described as follows: NCI Yeast Anticancer Drug Screen. Data for the mec2-1 strain (AID 157). The following applies: S. cerevisiae mec2-1 strain, at 50.0 µM, stronger effect = higher value. The procedure, abridged: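 Using mec2-1 yeast: add compound, measure growth, express inhibition versus vehicle-treated cultures.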
Test [3] is described as follows: NCI Yeast Anticancer Drug Screen. Data for the sgs1 mgt1 strain (AID 161).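 Note: 0% = growth of cultures given vehicle only.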 To be noted: S. cerevisiae sgs1 mgt1 strain, at 50.0 µM, stronger effect = higher value. The procedure, abridged: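 Growth of a repair-deficient yeast mutant was monitored after compound treatment and expressed as inhibition relative to vehicle-treated cultures.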
Test [4] in a line: NCI Yeast Anticancer Drug Screen. Data for the cln2 rad14 strain (AID 165).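 Note: 0% = growth equal to vehicle treated cultures.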 To be noted: S. cerevisiae cln2 rad14 strain, at 50.0 µM, stronger effect = higher value. The method, boiled down: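 Yeast strain cln2 rad14, bearing defects in cell cycle control and DNA repair, serves as the test system; values reflect growth inhibition compared with vehicle.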
Test [5] in a line: NCI Yeast Anticancer Drug Screen. Data for the bub3 strain (AID 167). To be noted: S. cerevisiae bub3 mutant strain, at 50.0 µM, stronger effect = higher value. The procedure, abridged:
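Mutant yeast screening strain plus compound; vehicle-treated cultures serve as the 0% inhibition reference.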

A short description of test [6]: NCI Yeast Anticancer Drug Screen. Data for the mlh1 rad18 strain (AID 175). The following applies: S. cerevisiae mlh1 rad18 strain growth inhibition; at 50.0 µM; stronger effect = higher value. The procedure, abridged: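 Steps: expose repair-defective yeast to compound; measure growth; express inhibition against vehicle-treated controls.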

As to `CCOC(=O)CCCCCOC1CCCCO1` (stereo unspecified), the growth inhibition in test [1] is 7.4%; in test [2], 18.2%; in test [3] it was 11.2%; in test [4] it was -0.1%; in test [5], -7.35%; in test [6] it was -10.5%.

As for `CC1(c2ccccc2)OCCS1` (stereo unspecified), the growth inhibition in test [1] was 40.7%; in test [2], 21.1%; in test [3], 19.8%; in test [4], 14.6%; in test [5] it was 1.1%; in test [6], 28.8%.

For the molecule `O=C(O)C(C(=O)O)C1CCCCCC1`, the growth inhibition is -34.4% in test [1]; -6.6% in test [2]; -17.9% in test [3]; -29.9% in test [4]; -1.9% in test [5]; 14.2% in test [6].

With `NSC(=S)NCc1ccco1`, the growth inhibition in test [1] was 1%; in test [2], -2.95%; in test [3], 7.75%; in test [4], -52.1%; in test [5], 15.8%; in test [6], 13.7%.

On to `CC1CCC(C(C)C)C(OC(=O)c2ccccc2O)C1` (stereo unspecified), for which the growth inhibition in test [1] is 16.1%; in test [2], 6.9%; in test [3], -11.3%; in test [4], 33.5%; in test [5], 12%; in test [6], 35.5%.

In the case of `N#C/C(=N\Nc1ccc(F)cc1)C(=O)C1CC1`, the growth inhibition in test [1] was 9.1%; in test [2], 9.05%; in test [3], 5.8%; in test [4], 11.3%; in test [5], 4.3%; in test [6], 11.7%.

For the molecule `O=C(/C=C/c1ccc2c(c1)OCO2)C1CC1`, the growth inhibition in test [1] was 6.45%; in test [2], 11.1%; in test [3], 28.2%; in test [4], 8.25%; in test [5] it was 27.7%; in test [6], 16.9%.

On to `O=[N+]([O-])c1ccc(/C([O-])=C(\C(=S)Nc2ccccc2Cl)[n+]2ccccc2)cc1`, for which the growth inhibition is -7.5% in test [1]; 0.1% in test [2]; -6.95% in test [3]; -14.4% in test [4]; 2.35% in test [5]; 11.2% in test [6].

On to `CC(C)C1NC(=O)NC1=O` (stereo unspecified), for which the growth inhibition in test [1] was -4%; in test [2], -23.2%; in test [3], -3.7%; in test [4], 10.7%; in test [5], 0.65%; in test [6] it was -4.4%.

As for `O=C1NC(=NC2CCCCC2)C2(CCN(CCCC3(c4ccc(F)cc4)OCCO3)CC2)N1c1ccccc1`, the growth inhibition in test [1] is -18.8%; in test [2], -17.2%; in test [3], -6.3%; in test [4] it was 5%; in test [5] it was -5%; in test [6] it was -1.45%.

Consider `Cc1ccc2c(Nc3ccc(NS(C)(=O)=O)cc3C)c3ccccc3nc2c1`, for which the growth inhibition in test [1] is 42.4%; in test [2], -27.4%; in test [3], 6.2%; in test [4] it was 4.2%; in test [5] it was 4.25%; in test [6], -23.5%.

For `Cc1cccc2c1ccc1ccccc12`, the growth inhibition in test [1] is 5.55%; in test [2] it was 6%; in test [3] it was -5.45%; in test [4], -9%; in test [5], -9.65%; in test [6] it was 9.5%.

As for `COc1ccc(/C(=N\NC(=O)NN)C(c2ccc(OC)cc2)C2(O)C(=O)Nc3c(Cl)cc(Cl)cc32)cc1` (stereo unspecified), the growth inhibition in test [1] was 6.2%; in test [2], -7.75%; in test [3], -57%; in test [4] it was -16.8%; in test [5] it was 8.6%; in test [6] it was -10.2%.

On to `[N-]=[N+]=NC1CCOC(n2cnc3c(N)ncnc32)C1O` (stereo unspecified), for which the growth inhibition in test [1] was -2.05%; in test [2], -3.95%; in test [3] it was 5.55%; in test [4], -33.5%; in test [5], -4.6%; in test [6], 1.85%.

Turning to `Cc1cccc(C)c1NC(=S)NC1CC(C)CC(C)(C)C1` (stereo unspecified), the growth inhibition in test [1] was 41.2%; in test [2], 50.5%; in test [3], 76.7% (active); in test [4] it was 57.9%; in test [5], 63%; in test [6], 50.3%.

With `Cc1cccc(NC(=O)C(Cl)Cl)n1`, the growth inhibition is -2.3% in test [1]; -20.8% in test [2]; -24.4% in test [3]; -43.8% in test [4]; -1.95% in test [5]; -18.1% in test [6].

With `O=C(O)CCC12CCC(=O)C=C1NC(=O)CC2` (stereo unspecified), the growth inhibition in test [1] was 1.55%; in test [2], -4.4%; in test [3], -7.2%; in test [4] it was -1.65%; in test [5], 0.15%; in test [6], -1.25%.

As to `C1C[O][Ge]2([O]1)[O]CC[O]2`, the growth inhibition in test [1] is -24.9%; in test [2], -4.95%; in test [3] it was -16.2%; in test [4], 17.1%; in test [5], -13.2%; in test [6], -5.95%.

Turning to `CCOC(=O)CC(C(C)=O)C(=O)OCC` (stereo unspecified), the growth inhibition in test [1] was 14.9%; in test [2], 12.3%; in test [3], -3.55%; in test [4], -29.6%; in test [5] it was 5.6%; in test [6], -1.4%.

As to `S=C(Cc1cccnc1)N1CCOCC1`, the growth inhibition in test [1] is -7.85%; in test [2], 41.5%; in test [3], 8.2%; in test [4] it was -27.9%; in test [5], 5.15%; in test [6] it was 45.5%.

As to `Nc1ccc(C(=O)O)cn1`, the growth inhibition in test [1] is -20.4%; in test [2] it was -11.1%; in test [3], 29.6%; in test [4], -34.5%; in test [5] it was 9.95%; in test [6], -0.45%.
